In the supplement of paper PMC6555819:

What was measured:
Assay in all cases: PBM binding z-score (relative to random genomic background probes); higher = stronger binding; sequences stand for … in GC…GCGATTGACAGCGTAGAATGAAGG
[1] = test system: PPARg:RXRa DBDmut IVT, anti-RXR (DBD mutation: RXRa K156A/R161A, NR concentration 270 nM, RXRa partner concentration 90 nM)
Procedure, shortened: (§1)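 Binding buffer was PBS pH 7.4 with 2% milk, 0.02% Triton X-100, 1 mM DTT, 0.2 mg/mL BSA and 0.4 mg/ml salmon testes DNA. In it, ligand-free nuclear receptor dimers were incubated 1 h on custom Agilent 4×180K protein-binding microarrays carrying double-stranded probes. Antibodies against each partner (one per run) detected binding, and z-scores were calculated against random background probes after regression normalization of scanned fluorescence.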

[2] = test system: PPARg:RXRa IVT, anti-PPARg (NR concentration 270 nM, RXRa partner concentration 90 nM)
Procedure, shortened: as §1

[3] = test system: PPARg DBDmut:RXRa IVT, anti-PPARg (DBD mutation: PPARg1 K132A/R137A, NR concentration 270 nM, RXRa partner concentration 90 nM)
Procedure, shortened: as §1

[4] = test system: PPARg DBDmut IVT, anti-PPARg (DBD mutation: PPARg1 K132A/R137A, NR concentration 270 nM)
Procedure, shortened: as §1

[5] = test system: PPARg homodimer (NR concentration 180 nM)
Procedure, shortened: as §1

[6] = test system: PXR:RXRa (NR concentration 270 nM, RXRa partner concentration 90 nM)
Procedure, shortened: as §1

[7] = test system: PXR homodimer (NR concentration 270 nM)
Procedure, shortened: as §1

[8] = test system: RARa:RXR (NR concentration 270 nM, RXRa partner concentration 90 nM)
Procedure, shortened: as §1

[9] = test system: RARa homodimer (NR concentration 270 nM)
Procedure, shortened: as §1

[10] = test system: RARb homodimer (NR concentration 270 nM)
Procedure, shortened: as §1

[11] = test system: RARg:RXRa (NR concentration 270 nM, RXRa partner concentration 90 nM)
Procedure, shortened: as §1

[12] = test system: RARg homodimer (NR concentration 270 nM)
Procedure, shortened: as §1

[13] = test system: RXRa DBDmut IVT, anti-RXR (DBD mutation: RXRa K156A/R161A, NR concentration 90 nM)
Procedure, shortened: as §1

[14] = test system: RXRa homodimer (NR concentration 180 nM)
Procedure, shortened: as §1

[15] = test system: THRa:RXRa (NR concentration 90 nM, RXRa partner concentration 90 nM)
Procedure, shortened: as §1

[16] = test system: THRa homodimer (NR concentration 90 nM)
Procedure, shortened: as §1

[17] = test system: VDR homodimer (NR concentration 270 nM)
Procedure, shortened: as §1

[18] = test system: VDR:RXRa (NR concentration 270 nM, RXRa partner concentration 90 nM)
Procedure, shortened: as §1

Row | Sequence | PBM binding z-score [1] | PBM binding z-score [2] | PBM binding z-score [3] | PBM binding z-score [4] | PBM binding z-score [5] | PBM binding z-score [6] | PBM binding z-score [7] | PBM binding z-score [8] | PBM binding z-score [9] | PBM binding z-score [10] | PBM binding z-score [11] | PBM binding z-score [12] | PBM binding z-score [13] | PBM binding z-score [14] | PBM binding z-score [15] | PBM binding z-score [16] | PBM binding z-score [17] | PBM binding z-score [18]
1 | AGTCAAATTTCACTAGGTAACGTAAGATTCAGCT | 1.53 | 2.38 | 0.835 | 0.824 | 0.334 | 0.334 | -0.0218 | 0.0458 | 1.44 | 0.0165 | -0.19 | 0.218 | 0.395 | -0.206 | 0.638 | 0.471 | 0.31 | –
2 | CCTGCTAGGTCTATGGTCAGCTAAAGCAGCTCGC | -0.291 | -0.225 | -0.749 | -1.11 | -0.133 | -0.569 | -0.846 | -0.37 | -0.766 | 0.163 | -0.335 | -0.344 | 0.301 | -0.345 | -0.0563 | -0.394 | -0.594 | -0.536
3 | CGTGCAAGGTCAGAGAGGTCAGTGAATGCCGAGT | 2.79 | 3.68 | 0.231 | -0.338 | 2.85 | 6.05 | 11.2 | 5.42 | 0.698 | 5.37 | 6.33 | 7.25 | 3.07 | 5.82 | 4.31 | 2.54 | 5.99 | –
4 | CGTCCAAGGGCAGCAGGTCAGTGAAAGCGACGTG | 0.8 | 0.701 | -0.933 | -1.17 | 0.592 | 0.274 | -0.825 | 0.723 | -0.64 | 2.99 | 2.31 | 2.9 | 0.247 | 0.676 | 1.28 | -0.115 | 0.0968 | 0.17
5 | CGTCAAAGCTCAACTAAGGTAACGTAAAGCACGC | 0.431 | -0.398 | -1.05 | -0.108 | 0.191 | -0.124 | -0.0533 | 0.83 | -0.0738 | 0.161 | 0.118 | 0.236 | 0.155 | -0.0326 | 3.64 | 1.57 | -0.205 | –
6 | CGTCCAAGGTCAACAGGTCAGTGAAAGCGACGTG | 3.88 | 4.5 | 0.0184 | 0.0079 | 5.41 | 4.98 | 1.28 | 5.92 | 1.34 | 5.3 | 7.26 | 7.37 | 3.65 | 6.49 | 4.23 | 2.98 | 2.51 | 5.16
7 | CGTCGGAGGACAGAAGGTCAGAGCTGTCCGCTTT | 0.0146 | 0.25 | -1.84 | -2.14 | 1.33 | 1.48 | -0.228 | 1.84 | 0.257 | 3.36 | 3.56 | 3.38 | 0.338 | 1.83 | 2.08 | -0.192 | 0.136 | –
8 | GCTGCTAGGTAAGGTTGGTCAGCTAACGGGTACG | 0.515 | 0.0144 | -1.12 | -0.451 | -0.00134 | -0.363 | -0.442 | -0.608 | -0.745 | 0.738 | -0.277 | -0.313 | -0.185 | -0.296 | 0.277 | -0.184 | -0.0228 | -0.447
9 | ATCTCTAGGTAAAGTTCATTGAAAGATCGATAGA | 2.31 | 2.83 | 2.23 | 2 | 2.58 | 4.46 | 5.32 | 2.76 | 2.29 | 1.97 | 2.99 | 3.16 | 2.96 | 2.49 | 1.84 | 0.478 | 4.56 | 3.08
10 | CAAGCTAGGTCAAGAGGTCAAAGTCCGCTTCCCG | 4.26 | 5.5 | 0.198 | -0.534 | 7.12 | 6.25 | 3.16 | 7.58 | 3.04 | 5.7 | 8.34 | 7.66 | 2.58 | 8.24 | 4.31 | 2.36 | 3.64 | –
11 | CGTCAAAGTTCAACTAAGGTAACGTATAGCACGC | 0.646 | 2.49 | 2.35 | 1.51 | 3.82 | 5.78 | 5.22 | 4.65 | 2.34 | 4.33 | 5.92 | 6.62 | 4.32 | 4.78 | 5.26 | 1.89 | 4.37 | 4.92
12 | ATTTGTAGGTTATCGGGTCATTCAGTTTGCGCAT | 6.74 | 6.84 | 2.14 | 2.88 | 3.32 | 4.01 | 6.61 | 3.9 | 2.71 | 3.53 | 3.69 | 3.01 | 1.95 | 3.61 | 3.6 | 3.62 | 4.42 | 5.57
13 | ATATGAAGGTTATCGGGTCATTCAGTTTGCGCAT | 3.47 | 4.42 | 1.16 | 1.48 | 2.47 | 3.93 | 8.15 | 4.44 | 0.435 | 3.17 | 4 | 2.89 | 2.04 | 4.02 | 3.38 | 2.69 | 4.06 | –
14 | CGTCCAAGGTCAACGCTAGGTCAGTGAAAGCATT | 3.48 | 4.66 | -0.0404 | 0.201 | 6.46 | 5.11 | 1.66 | 6.35 | 2.52 | 5.38 | 7.88 | 7.21 | 3.69 | 6.38 | 4.61 | 3.53 | 2.6 | 5.09
15 | CCTACTGGGCCAAGGTCATTGCTCAGTCAAAGCA | 3.53 | 4.65 | 0.15 | -1.36 | 1.17 | 3.36 | 0.887 | 3.01 | -0.436 | 3.23 | 3.53 | 2.97 | 1.25 | 2.85 | 3.42 | 2.02 | 3.2 | –
16 | CCGACTGGGCCATTCAGAGGTCATTGATCATATG | 3.29 | 2.53 | -0.872 | -0.8 | 3.14 | 4.88 | 2.75 | 4.62 | -0.131 | 3.91 | 4.49 | 3.13 | 1.43 | 3.85 | 3.01 | 1.22 | 3.2 | 3.7
